The text below walks through data of article PMC7862700, “An all-to-all approach to the identification of sequence-specific readers for epigenetic DNA modifications on cytosine”.

Holding throughout (experiment): DAPPL (digital affinity profiling via proximity ligation, sequencing); 10 mM Tris-HCl pH 7.5, 50 mM NaCl, 1 mM DTT, 4% glycerol, room temperature, 30 min; GST-TFs on glutathione beads, 16-mer random dsDNA library, 0.1% formaldehyde crosslink after washing; high values mean tight binding
Holding throughout (conditions): protein: recombinant; tags: N-terminal GST; dsDNA, one strand shown

For one test, the target named is T1, ERF (Homo sapiens, UniProt P50548 1-548).
T1 sequence: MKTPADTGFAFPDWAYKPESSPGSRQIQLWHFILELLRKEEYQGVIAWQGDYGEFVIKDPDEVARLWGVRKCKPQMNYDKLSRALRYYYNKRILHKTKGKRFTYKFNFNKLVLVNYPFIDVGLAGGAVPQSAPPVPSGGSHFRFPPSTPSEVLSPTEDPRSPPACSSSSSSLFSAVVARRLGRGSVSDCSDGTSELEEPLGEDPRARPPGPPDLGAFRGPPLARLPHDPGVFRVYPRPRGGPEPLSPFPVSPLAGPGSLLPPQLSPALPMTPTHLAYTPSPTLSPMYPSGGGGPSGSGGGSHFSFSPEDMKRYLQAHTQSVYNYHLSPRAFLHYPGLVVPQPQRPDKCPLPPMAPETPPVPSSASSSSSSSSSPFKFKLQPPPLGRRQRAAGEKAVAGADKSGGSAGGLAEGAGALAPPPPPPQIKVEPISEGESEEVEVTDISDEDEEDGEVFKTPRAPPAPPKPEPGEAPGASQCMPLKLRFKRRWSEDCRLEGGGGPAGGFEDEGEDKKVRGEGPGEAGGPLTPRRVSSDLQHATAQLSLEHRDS
An outline of the steps:
(§1)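 In yeast, human transcription factors were expressed with a GST fusion, then pulled down on glutathione beads and given DNA barcodes. Pooled with a tag-only sample, they were exposed to 200 nmole of a 16-mer random double-stranded DNA library (Tris/NaCl/DTT/glycerol buffer, room temperature, 30 min), washed, crosslinked with 0.1% formaldehyde, proximity-ligated using BsaI/T4 ligase for 1 h at 37 °C, PCR-amplified and read on an Illumina NextSeq500. Each hexamer's frequency of reads for a factor, divided by the matching frequency for the tag-only sample, gives the binding signal.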

The target in a further test is T2, ETV3L (Homo sapiens, UniProt Q6ZN32 1-361).
T2 sequence: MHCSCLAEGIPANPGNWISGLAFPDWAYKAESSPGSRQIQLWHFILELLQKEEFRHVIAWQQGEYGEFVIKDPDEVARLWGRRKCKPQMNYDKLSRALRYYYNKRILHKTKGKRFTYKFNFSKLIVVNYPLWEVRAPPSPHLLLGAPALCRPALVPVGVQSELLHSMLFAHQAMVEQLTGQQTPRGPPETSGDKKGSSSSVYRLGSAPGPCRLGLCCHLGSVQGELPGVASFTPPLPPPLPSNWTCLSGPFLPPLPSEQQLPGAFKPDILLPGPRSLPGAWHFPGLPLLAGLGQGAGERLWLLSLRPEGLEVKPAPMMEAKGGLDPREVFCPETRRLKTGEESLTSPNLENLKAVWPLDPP
In outline: as §1

For another test, the target named is T3, ETS2 (Homo sapiens, UniProt P15036 1-469).
T3 sequence: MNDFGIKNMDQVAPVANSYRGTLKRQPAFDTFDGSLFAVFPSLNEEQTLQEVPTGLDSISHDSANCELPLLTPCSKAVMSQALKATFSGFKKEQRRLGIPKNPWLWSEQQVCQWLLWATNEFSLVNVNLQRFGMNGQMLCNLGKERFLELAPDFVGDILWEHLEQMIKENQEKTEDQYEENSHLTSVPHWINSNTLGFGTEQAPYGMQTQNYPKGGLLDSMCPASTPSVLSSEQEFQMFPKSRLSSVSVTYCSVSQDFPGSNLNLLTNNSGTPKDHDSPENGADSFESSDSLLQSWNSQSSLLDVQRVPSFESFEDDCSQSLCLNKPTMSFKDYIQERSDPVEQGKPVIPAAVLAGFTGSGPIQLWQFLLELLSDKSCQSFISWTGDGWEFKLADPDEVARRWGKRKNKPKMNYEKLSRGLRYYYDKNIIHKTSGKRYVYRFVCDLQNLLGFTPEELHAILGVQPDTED
In outline:
as §1

In a further test the target is T4, SPDEF (Homo sapiens, UniProt O95238 1-335).
T4 sequence: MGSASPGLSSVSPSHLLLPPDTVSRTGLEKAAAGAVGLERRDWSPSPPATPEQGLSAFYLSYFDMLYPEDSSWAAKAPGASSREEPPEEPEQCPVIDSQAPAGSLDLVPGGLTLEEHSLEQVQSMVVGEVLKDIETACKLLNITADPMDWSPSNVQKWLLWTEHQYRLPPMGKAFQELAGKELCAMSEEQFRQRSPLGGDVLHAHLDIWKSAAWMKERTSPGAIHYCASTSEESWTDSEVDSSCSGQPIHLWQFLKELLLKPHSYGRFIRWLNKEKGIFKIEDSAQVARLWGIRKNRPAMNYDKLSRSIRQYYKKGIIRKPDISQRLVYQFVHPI
An outline of the steps: as §1

The target in the next test is T5, ETV7 (Homo sapiens, UniProt Q9Y603 1-341).
T5 sequence: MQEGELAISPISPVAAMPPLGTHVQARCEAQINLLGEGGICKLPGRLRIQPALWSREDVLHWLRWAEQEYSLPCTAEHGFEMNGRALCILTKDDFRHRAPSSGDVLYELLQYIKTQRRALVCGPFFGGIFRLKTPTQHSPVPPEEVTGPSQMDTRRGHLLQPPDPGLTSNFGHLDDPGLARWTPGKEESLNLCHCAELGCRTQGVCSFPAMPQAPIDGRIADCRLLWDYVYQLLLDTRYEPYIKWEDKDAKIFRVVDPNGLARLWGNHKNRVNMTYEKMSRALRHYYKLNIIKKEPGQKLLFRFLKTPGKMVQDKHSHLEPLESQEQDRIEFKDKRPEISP
An outline of the steps:
as §1

Another test addresses T6, ETV3 (Homo sapiens, UniProt P41162-2 1-143).
T6 sequence: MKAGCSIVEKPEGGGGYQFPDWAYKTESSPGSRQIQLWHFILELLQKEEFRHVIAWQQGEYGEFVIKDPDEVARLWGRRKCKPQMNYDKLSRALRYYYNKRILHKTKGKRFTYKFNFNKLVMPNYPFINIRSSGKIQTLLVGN
In outline:
as §1

The target in the next test is ETV6 (Homo sapiens, UniProt P41212 1-452). An outline of the steps: as §1
ETV6, sequence (P41212 whole entry): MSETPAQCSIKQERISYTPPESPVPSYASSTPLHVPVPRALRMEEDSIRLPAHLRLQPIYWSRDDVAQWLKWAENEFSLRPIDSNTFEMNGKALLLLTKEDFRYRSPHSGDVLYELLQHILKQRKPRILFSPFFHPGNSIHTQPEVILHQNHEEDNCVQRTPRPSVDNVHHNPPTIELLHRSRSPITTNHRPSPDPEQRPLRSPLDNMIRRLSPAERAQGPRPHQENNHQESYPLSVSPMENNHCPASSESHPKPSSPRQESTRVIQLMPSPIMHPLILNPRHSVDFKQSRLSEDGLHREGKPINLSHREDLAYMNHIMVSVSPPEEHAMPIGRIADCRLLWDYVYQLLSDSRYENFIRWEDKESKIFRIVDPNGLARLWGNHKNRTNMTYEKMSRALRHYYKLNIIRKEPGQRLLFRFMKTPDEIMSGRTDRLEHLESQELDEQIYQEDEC
The next test addresses T7, ELF5 (Homo sapiens, UniProt Q9UKW6-2 1-255).
T7 sequence: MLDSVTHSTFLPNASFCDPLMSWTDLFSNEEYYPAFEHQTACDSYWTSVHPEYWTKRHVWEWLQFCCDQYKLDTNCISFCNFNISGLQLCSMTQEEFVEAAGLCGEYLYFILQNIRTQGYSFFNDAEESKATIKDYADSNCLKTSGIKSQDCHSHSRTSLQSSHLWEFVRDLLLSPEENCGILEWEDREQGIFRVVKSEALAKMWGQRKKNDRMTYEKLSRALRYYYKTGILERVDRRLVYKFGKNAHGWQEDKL
An outline of the steps: as §1

Consider ATAAGC, for which the binding signal is 1.18 fold enrichment (6-mer frequency, TF over GST control) in the test with ERF; 1.12 fold enrichment (6-mer frequency, TF over GST control) with ETV3L; 1.08 fold enrichment (6-mer frequency, TF over GST control) in the test with ETS2; 1.07 fold enrichment (6-mer frequency, TF over GST control) with SPDEF; 1.11 fold enrichment (6-mer frequency, TF over GST control) in the test with ETV7; 1.11 fold enrichment (6-mer frequency, TF over GST control) with ETV3. Moreover, the binding signal with ETV6 is 1.02 fold enrichment (6-mer frequency, TF over GST control).
With GAAAAC, the binding signal with ERF was 1.11 fold enrichment (6-mer frequency, TF over GST control); in the test with ETV3L, 1.13 fold enrichment (6-mer frequency, TF over GST control); with ETS2, 1.11 fold enrichment (6-mer frequency, TF over GST control); with SPDEF, 1.07 fold enrichment (6-mer frequency, TF over GST control); with ETV7, 1.13 fold enrichment (6-mer frequency, TF over GST control); with ELF5 it was 1.16 fold enrichment (6-mer frequency, TF over GST control). In addition, the binding signal with ETV6 was 1.06 fold enrichment (6-mer frequency, TF over GST control).
In the case of AGCTCA, the binding signal with ERF was 1.08 fold enrichment (6-mer frequency, TF over GST control); in the test with ETV3L, 1.08 fold enrichment (6-mer frequency, TF over GST control); with ETS2 it was 1.13 fold enrichment (6-mer frequency, TF over GST control); with SPDEF, 1.08 fold enrichment (6-mer frequency, TF over GST control); in the test with ETV7, 1.03 fold enrichment (6-mer frequency, TF over GST control); in the test with ETV3, 1.15 fold enrichment (6-mer frequency, TF over GST control). For the same sequence, the binding signal in the test with ETV6 is 1.1 fold enrichment (6-mer frequency, TF over GST control).
For TTTAGG, the binding signal with ERF is 1.22 fold enrichment (6-mer frequency, TF over GST control); with ETV3L it was 1.02 fold enrichment (6-mer frequency, TF over GST control); with ETS2, 1.11 fold enrichment (6-mer frequency, TF over GST control); in the test with SPDEF, 1.09 fold enrichment (6-mer frequency, TF over GST control); in the test with ETV7 it was 1.19 fold enrichment (6-mer frequency, TF over GST control); in the test with ETV3, 1.07 fold enrichment (6-mer frequency, TF over GST control). For the same sequence, the binding signal in the test with ETV6 was 1.19 fold enrichment (6-mer frequency, TF over GST control).
For the sequence ATCAAT, the binding signal in the test with ERF is 1.15 fold enrichment (6-mer frequency, TF over GST control); in the test with ETV3L it was 1.03 fold enrichment (6-mer frequency, TF over GST control); in the test with ETS2 it was 1.05 fold enrichment (6-mer frequency, TF over GST control); with SPDEF, 1.03 fold enrichment (6-mer frequency, TF over GST control); with ETV7 it was 1.12 fold enrichment (6-mer frequency, TF over GST control); with ETV3 it was 1.14 fold enrichment (6-mer frequency, TF over GST control). The binding signal with ETV6 is 1.07 fold enrichment (6-mer frequency, TF over GST control).
Turning to AGCTAA, the binding signal with ERF was 1.1 fold enrichment (6-mer frequency, TF over GST control); with ETV3L, 1.05 fold enrichment (6-mer frequency, TF over GST control); with ETS2, 1.15 fold enrichment (6-mer frequency, TF over GST control); in the test with SPDEF, 1.02 fold enrichment (6-mer frequency, TF over GST control); in the test with ETV7, 1.1 fold enrichment (6-mer frequency, TF over GST control); with ETV3, 1.1 fold enrichment (6-mer frequency, TF over GST control).
For the sequence GATAGC, the binding signal with ERF is 1.15 fold enrichment (6-mer frequency, TF over GST control); with ETV3L, 1.06 fold enrichment (6-mer frequency, TF over GST control); with ETS2, 1.12 fold enrichment (6-mer frequency, TF over GST control); with SPDEF, 1.05 fold enrichment (6-mer frequency, TF over GST control); in the test with ETV7, 1.06 fold enrichment (6-mer frequency, TF over GST control); in the test with ETV3, 1.05 fold enrichment (6-mer frequency, TF over GST control). In addition, the binding signal with ETV6 was 1.03 fold enrichment (6-mer frequency, TF over GST control).
In the case of ATTGAA, the binding signal was 1.14 fold enrichment (6-mer frequency, TF over GST control) with ERF; 1.1 fold enrichment (6-mer frequency, TF over GST control) with ETV3L; 1.09 fold enrichment (6-mer frequency, TF over GST control) in the test with ETS2; 1.07 fold enrichment (6-mer frequency, TF over GST control) with SPDEF; 1.14 fold enrichment (6-mer frequency, TF over GST control) with ETV7; 1.03 fold enrichment (6-mer frequency, TF over GST control) with ETV3. Further, the binding signal with ETV6 is 1.08 fold enrichment (6-mer frequency, TF over GST control).
On to TTGGGC, for which the binding signal with ERF is 1.12 fold enrichment (6-mer frequency, TF over GST control); with ETV3L it was 1.22 fold enrichment (6-mer frequency, TF over GST control); with ETS2 it was 1.12 fold enrichment (6-mer frequency, TF over GST control); with SPDEF it was 1 fold enrichment (6-mer frequency, TF over GST control); in the test with ETV7, 1.09 fold enrichment (6-mer frequency, TF over GST control); with ETV3, 1.04 fold enrichment (6-mer frequency, TF over GST control). Besides, the binding signal with ETV6 is 1.11 fold enrichment (6-mer frequency, TF over GST control).
Consider GTGCTA, for which the binding signal in the test with ERF was 1.02 fold enrichment (6-mer frequency, TF over GST control); with ETV3L, 1.04 fold enrichment (6-mer frequency, TF over GST control); with ETS2, 1.13 fold enrichment (6-mer frequency, TF over GST control); with SPDEF it was 1.12 fold enrichment (6-mer frequency, TF over GST control); with ETV7, 1 fold enrichment (6-mer frequency, TF over GST control); with ETV3, 1.11 fold enrichment (6-mer frequency, TF over GST control).
For the sequence TGCGTT, the binding signal with ERF was 1.2 fold enrichment (6-mer frequency, TF over GST control); in the test with ETV3L, 1.11 fold enrichment (6-mer frequency, TF over GST control); in the test with ETS2 it was 1.09 fold enrichment (6-mer frequency, TF over GST control); with SPDEF, 1.08 fold enrichment (6-mer frequency, TF over GST control); with ETV7 it was 1.24 fold enrichment (6-mer frequency, TF over GST control); with ETV3 it was 1.06 fold enrichment (6-mer frequency, TF over GST control).
In the case of CTGAGC, the binding signal with ERF is 1.06 fold enrichment (6-mer frequency, TF over GST control); with ETV3L, 1.14 fold enrichment (6-mer frequency, TF over GST control); with ETS2 it was 1.15 fold enrichment (6-mer frequency, TF over GST control); in the test with SPDEF it was 1.16 fold enrichment (6-mer frequency, TF over GST control); in the test with ETV7 it was 1.16 fold enrichment (6-mer frequency, TF over GST control); in the test with ETV3, 1.01 fold enrichment (6-mer frequency, TF over GST control). For the same sequence, the binding signal in the test with ETV6 is 1.16 fold enrichment (6-mer frequency, TF over GST control).
